Source: the supplement of paper PMC10849652
About 8,800 targets were measured; listed, in parts, are those with a hit and a random draw of the rest. About 0.5% of all pairs of compound and target were hits. Values without a mark were called inactive.

Assays:
Assay in all cases: log2 fold change, soluble protein after heating vs DMSO (PISA); higher = thermal stabilisation; K562 lysate, 10 uM; active = over 0.2 and 3.5 SD of the protein, either way, in both replicates (recomputed)
[1] = compound: CN1CC[C@H](c2c(O)cc(O)c3c(=O)cc(-c4ccccc4Cl)oc23)[C@H](O)C1 [alvocidib]
Procedure, shortened: (§1)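 Log-two fold change in thermal stability relative to solvent controls is reported from duplicates. For each sample, crude K562 extract from dounce-homogenised pellets in PBS pH 7.4 with 1 mM MgCl2, at 1 mg/mL protein, was treated with 10 μM compound for 30 min. Aliquots heated for 3 min across 48°C-58°C were pooled, brought to 0.5% NP-40 at 4°C and cleared at 21,000xg for 90 min. The supernatant was quantified by TMTpro 16plex LC-MS/MS with channel sums equalised.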

[2] = compound: CN1CCc2c(c3ccccc3n2Cc2ccc(C(=O)NO)cc2)C1 [Tubastatin A]
Procedure, shortened: as §1

[3] = compound: CNC(=O)C1=CC=CC=C1NC2=NC(=NC=C2Cl)NC3=C(C=C(C=C3)N4CCOCC4)OC
Procedure, shortened: as §1

[4] = compound: CNC(=O)c1ccc(Nc2ncc(C(F)(F)F)c(NCc3nccnc3N(C)S(C)(=O)=O)n2)cc1 [defactinib]
Procedure, shortened: as §1

[5] = compound: CNc1nc(-c2ccc3c(N)n[nH]c3c2)cc(N2C[C@@H](C(=O)NC3CCCCC3)CC[C@H]2C)n1
Procedure, shortened: as §1

[6] = compound: COC(=O)N[C@@H](C)CNc1nccc(-c2cn(C(C)C)nc2-c2cc(Cl)cc(NS(C)(=O)=O)c2F)n1 [encorafenib]
Procedure, shortened: as §1

[7] = compound: COC(=O)[C@H](CCSC)NC(=O)C1=C(C=C(C=C1)NC[C@H](CS)N)C2=CC=CC=C2
Procedure, shortened: as §1

[8] = compound: COc1cc(Nc2ncc3c(n2)-c2ccc(Cl)cc2C(c2c(F)cccc2OC)=NC3)ccc1C(=O)O [alisertib]
Procedure, shortened: as §1

[9] = compound: COc1cc2nc(-c3cc(F)ccc3O)nc(N[C@@H]3CNC[C@H]3C(C)(C)O)c2cc1OC
Procedure, shortened: as §1

[10] = compound: COc1cc2ncnc(Nc3ccc(F)c(Cl)c3)c2cc1OCCCN1CCOCC1 [gefitinib]
Procedure, shortened: as §1

[11] = compound: CS(=O)(=O)CCNCc1ccc(-c2ccc3ncnc(Nc4ccc(OCc5cccc(F)c5)c(Cl)c4)c3c2)o1 [lapatinib]
Procedure, shortened: as §1

[12] = compound: CS(=O)(=O)N1CCN(Cc2cc3nc(-c4cccc5[nH]ncc45)nc(N4CCOCC4)c3s2)CC1 [pictilisib]
Procedure, shortened: as §1

[13] = compound: C[C@@H](Oc1cc(-c2cnn(C3CCNCC3)c2)cnc1N)c1c(Cl)ccc(F)c1Cl [crizotinib]
Procedure, shortened: as §1

[14] = compound: C[C@H](C1=CC=C(C=C1)C(=O)NC2=C3C=CNC3=NC=C2)N
Procedure, shortened: as §1

[15] = compound: C[C@H](Nc1ncnc2nc[nH]c12)c1cc2cccc(Cl)c2c(=O)n1-c1ccccc1 [duvelisib]
Procedure, shortened: as §1

[16] = compound: Cc1cc(Nc2cc(CN3CCOCC3)c3nc(C)c(Cc4ccc(Cl)cc4F)n3n2)n[nH]1 [gandotinib]
Procedure, shortened: as §1

[17] = compound: Cc1cc(Nc2cc(N3CCN(C)CC3)nc(Sc3ccc(NC(=O)C4CC4)cc3)n2)n[nH]1 [tozasertib]
Procedure, shortened: as §1

[18] = compound: Cc1ccc(-n2nc(C(C)(C)C)cc2NC(=O)Nc2ccc(OCCN3CCOCC3)c3ccccc23)cc1 [doramapimod]
Procedure, shortened: as §1

[19] = compound: Cc1ccc(NC(=O)c2ccc(CN3CC[C@H](N(C)C)C3)c(C(F)(F)F)c2)cc1Nc1nccc(-c2cncnc2)n1 [bafetinib]
Procedure, shortened: as §1

[20] = compound: Cc1cccc(CC(=O)N2CCc3c2ccc(-c2cn(C)c4ncnc(N)c24)c3F)n1
Procedure, shortened: as §1

UniProt Q14166, sequence (Q14166 whole entry, looked up): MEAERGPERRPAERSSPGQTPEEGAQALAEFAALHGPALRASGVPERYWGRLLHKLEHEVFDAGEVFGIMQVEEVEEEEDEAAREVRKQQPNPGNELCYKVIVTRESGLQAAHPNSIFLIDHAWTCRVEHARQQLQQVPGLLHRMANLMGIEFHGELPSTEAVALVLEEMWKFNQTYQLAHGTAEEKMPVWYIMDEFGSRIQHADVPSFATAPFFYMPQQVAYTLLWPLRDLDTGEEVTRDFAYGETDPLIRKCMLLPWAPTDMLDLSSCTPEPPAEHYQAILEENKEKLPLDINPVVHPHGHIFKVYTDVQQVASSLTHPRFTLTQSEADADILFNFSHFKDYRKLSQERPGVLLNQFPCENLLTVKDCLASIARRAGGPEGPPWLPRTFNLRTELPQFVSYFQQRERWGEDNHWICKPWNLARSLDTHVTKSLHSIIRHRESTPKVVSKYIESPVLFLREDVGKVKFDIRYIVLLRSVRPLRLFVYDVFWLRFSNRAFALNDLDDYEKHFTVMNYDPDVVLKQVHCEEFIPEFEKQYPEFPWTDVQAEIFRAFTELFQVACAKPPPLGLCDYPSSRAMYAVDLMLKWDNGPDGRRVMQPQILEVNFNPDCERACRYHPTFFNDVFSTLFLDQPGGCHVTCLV
UniProt Q13509, sequence (Q13509 whole entry, looked up): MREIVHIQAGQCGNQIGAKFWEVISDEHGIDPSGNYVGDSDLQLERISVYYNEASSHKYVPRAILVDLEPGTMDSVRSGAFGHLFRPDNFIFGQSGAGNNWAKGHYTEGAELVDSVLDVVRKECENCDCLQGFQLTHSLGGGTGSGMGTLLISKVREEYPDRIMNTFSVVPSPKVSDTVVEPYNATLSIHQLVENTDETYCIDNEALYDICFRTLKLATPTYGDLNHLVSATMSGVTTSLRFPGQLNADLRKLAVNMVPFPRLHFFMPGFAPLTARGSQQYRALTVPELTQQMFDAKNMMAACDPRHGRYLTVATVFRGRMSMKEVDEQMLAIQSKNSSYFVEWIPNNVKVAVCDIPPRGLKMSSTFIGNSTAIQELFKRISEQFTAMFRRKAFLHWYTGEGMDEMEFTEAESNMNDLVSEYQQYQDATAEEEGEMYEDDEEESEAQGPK
UniProt Q96CW5, sequence (Q96CW5 whole entry, looked up): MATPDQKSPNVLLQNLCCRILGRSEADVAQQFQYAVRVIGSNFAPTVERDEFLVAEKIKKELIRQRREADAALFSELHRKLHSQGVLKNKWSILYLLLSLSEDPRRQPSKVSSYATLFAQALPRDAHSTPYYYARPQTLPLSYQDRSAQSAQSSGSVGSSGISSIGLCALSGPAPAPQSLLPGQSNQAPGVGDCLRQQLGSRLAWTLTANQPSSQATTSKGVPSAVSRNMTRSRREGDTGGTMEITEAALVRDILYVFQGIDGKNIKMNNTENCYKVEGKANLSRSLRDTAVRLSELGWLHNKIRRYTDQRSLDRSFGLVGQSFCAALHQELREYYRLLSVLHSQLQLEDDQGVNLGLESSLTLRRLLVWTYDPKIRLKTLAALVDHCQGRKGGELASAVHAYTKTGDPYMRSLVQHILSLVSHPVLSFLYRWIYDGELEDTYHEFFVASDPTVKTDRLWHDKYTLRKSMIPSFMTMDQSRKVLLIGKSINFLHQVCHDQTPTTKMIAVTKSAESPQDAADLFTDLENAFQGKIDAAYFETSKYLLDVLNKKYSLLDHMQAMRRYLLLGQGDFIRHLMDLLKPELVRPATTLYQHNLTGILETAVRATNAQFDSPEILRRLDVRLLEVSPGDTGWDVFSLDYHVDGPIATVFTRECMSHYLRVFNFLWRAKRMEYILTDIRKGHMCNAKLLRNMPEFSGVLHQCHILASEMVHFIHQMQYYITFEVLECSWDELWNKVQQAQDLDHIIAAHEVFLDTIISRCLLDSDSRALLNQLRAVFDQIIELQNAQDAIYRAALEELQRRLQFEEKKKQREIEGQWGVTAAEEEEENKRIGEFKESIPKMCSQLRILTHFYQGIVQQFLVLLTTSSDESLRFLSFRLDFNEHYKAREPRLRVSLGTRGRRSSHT
UniProt Q9H497, sequence (Q9H497 whole entry, looked up): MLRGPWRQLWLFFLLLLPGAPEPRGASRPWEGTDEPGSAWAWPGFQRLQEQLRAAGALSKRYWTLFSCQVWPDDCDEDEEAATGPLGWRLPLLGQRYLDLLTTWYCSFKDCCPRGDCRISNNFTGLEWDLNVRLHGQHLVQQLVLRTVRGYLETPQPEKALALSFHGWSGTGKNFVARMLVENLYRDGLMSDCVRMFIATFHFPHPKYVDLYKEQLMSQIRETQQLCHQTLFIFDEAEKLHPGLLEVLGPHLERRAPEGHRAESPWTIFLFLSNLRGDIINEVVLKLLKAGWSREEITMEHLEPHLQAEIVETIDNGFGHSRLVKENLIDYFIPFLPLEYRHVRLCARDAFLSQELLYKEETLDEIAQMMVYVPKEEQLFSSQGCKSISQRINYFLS
UniProt P61960, sequence (P61960 whole entry, looked up): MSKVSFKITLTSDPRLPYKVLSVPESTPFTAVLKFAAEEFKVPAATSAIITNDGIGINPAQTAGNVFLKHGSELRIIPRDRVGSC
UniProt Q12815, sequence (Q12815 whole entry, looked up): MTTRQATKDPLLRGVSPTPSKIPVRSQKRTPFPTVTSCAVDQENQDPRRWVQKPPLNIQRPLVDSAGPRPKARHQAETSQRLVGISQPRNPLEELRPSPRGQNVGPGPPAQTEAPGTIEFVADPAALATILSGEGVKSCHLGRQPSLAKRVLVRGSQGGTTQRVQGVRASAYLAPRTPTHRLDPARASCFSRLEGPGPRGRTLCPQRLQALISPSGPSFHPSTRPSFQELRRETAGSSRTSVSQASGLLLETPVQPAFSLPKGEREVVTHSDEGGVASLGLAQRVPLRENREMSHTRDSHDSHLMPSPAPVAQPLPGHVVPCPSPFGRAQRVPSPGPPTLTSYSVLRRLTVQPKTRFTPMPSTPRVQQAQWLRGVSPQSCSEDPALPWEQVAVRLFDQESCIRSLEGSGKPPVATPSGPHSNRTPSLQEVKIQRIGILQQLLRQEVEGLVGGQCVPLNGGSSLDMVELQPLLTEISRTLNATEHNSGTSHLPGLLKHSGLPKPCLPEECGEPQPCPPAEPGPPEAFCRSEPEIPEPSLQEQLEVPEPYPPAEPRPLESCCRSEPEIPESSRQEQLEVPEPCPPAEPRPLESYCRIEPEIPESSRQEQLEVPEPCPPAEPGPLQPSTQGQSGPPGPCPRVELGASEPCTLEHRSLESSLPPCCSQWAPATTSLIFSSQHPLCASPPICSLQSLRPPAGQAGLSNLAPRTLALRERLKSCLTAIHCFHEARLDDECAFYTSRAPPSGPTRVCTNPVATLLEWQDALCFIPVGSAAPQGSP
UniProt Q96F44, sequence (Q96F44 whole entry, looked up): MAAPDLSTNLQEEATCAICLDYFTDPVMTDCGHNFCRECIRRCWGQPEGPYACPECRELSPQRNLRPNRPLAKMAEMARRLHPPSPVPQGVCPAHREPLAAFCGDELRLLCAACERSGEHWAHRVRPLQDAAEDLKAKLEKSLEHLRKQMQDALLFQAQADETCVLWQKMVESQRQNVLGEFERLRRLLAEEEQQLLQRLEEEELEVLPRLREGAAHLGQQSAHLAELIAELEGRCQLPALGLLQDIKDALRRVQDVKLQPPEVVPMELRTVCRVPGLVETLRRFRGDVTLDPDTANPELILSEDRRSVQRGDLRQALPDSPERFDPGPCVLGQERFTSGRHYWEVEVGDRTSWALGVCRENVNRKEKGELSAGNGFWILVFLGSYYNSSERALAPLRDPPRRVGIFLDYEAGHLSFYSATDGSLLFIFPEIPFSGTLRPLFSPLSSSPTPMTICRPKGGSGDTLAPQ
UniProt Q9UNS1, sequence (Q9UNS1 whole entry, looked up): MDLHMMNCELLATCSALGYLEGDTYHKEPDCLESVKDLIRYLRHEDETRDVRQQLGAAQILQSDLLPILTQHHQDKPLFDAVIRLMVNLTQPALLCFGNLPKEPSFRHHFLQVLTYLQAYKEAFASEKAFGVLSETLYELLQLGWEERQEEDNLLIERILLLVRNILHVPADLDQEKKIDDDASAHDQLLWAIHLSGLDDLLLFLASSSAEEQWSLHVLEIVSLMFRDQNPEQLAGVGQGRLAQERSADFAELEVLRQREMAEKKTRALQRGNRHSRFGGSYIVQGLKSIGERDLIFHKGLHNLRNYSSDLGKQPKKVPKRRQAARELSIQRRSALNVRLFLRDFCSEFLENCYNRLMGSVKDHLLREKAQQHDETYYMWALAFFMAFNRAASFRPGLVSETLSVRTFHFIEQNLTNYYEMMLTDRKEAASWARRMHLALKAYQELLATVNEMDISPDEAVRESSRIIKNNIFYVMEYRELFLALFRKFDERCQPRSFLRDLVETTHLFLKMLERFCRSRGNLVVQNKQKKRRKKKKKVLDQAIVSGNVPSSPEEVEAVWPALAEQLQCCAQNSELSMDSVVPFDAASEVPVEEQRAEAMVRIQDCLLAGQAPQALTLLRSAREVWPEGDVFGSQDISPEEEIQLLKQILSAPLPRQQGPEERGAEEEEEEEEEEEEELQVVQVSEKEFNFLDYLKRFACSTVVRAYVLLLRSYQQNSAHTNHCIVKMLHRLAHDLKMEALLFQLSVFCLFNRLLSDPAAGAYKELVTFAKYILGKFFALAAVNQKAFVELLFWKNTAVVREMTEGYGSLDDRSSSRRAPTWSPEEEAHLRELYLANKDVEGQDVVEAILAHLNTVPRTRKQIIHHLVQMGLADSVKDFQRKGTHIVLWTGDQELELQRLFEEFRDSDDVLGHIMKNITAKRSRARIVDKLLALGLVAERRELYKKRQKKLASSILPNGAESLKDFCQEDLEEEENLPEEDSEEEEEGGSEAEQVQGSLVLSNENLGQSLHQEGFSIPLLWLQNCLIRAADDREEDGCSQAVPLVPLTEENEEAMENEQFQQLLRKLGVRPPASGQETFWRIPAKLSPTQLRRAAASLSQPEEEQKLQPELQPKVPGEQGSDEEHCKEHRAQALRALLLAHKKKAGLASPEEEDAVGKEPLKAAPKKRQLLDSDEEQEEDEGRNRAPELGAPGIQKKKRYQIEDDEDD

Row | Target | log2 fold change [1] | log2 fold change [2] | log2 fold change [3] | log2 fold change [4] | log2 fold change [5] | log2 fold change [6] | log2 fold change [7] | log2 fold change [8] | log2 fold change [9] | log2 fold change [10] | log2 fold change [11] | log2 fold change [12] | log2 fold change [13] | log2 fold change [14] | log2 fold change [15] | log2 fold change [16] | log2 fold change [17] | log2 fold change [18] | log2 fold change [19] | log2 fold change [20]
1 | TRIM65 (UniProt Q6PJ69) | -0.11 | 0.025 | -0.044 | 0.024 | -0.014 | -0.002 | 0.089 | -0.02 | 0.023 | 0.003 | 0.028 | -0.035 | -0.046 | -0.06 | 0.072 | -0.102 | 0.042 | -0.02 | 0.034 | 0.088
2 | TOR3A (UniProt Q9H497) | 0.01 | -0.016 | 0.004 | 0.01 | 0.019 | 0.006 | -0.006 | 0.032 | -0.367 | 0.018 | -0.43 (active) | -0.077 | 0.023 | -0.078 | 0.012 | 0.012 | -0.047 | -0.024 | 0.046 | 0.048
3 | TESC (UniProt Q96BS2) | -0.037 | 0.022 | -0.008 | -0.007 | -0.034 | 0.033 | -0.037 | -0.053 | -0.058 | 0.091 | -0.03 | -0.122 | 0 | -0.095 | 0.026 | -0.066 | 0.026 | 0.073 | 0.048 | 0.037
4 | TUBGCP3 (UniProt Q96CW5) | -0.003 | -0.094 | 0.026 | 0.022 | -0.024 | 0.024 | 0.011 | 0.044 | -0.017 | 0.056 | -0.017 | 0.012 | -0.055 | -0.012 | 0.036 | -0.054 | 0.027 | 0.014 | -0.057 | 0.013
5 | TPP2 (UniProt Q5VZU9) | -0.099 | -0.121 | 0.092 | 0.062 | 0.068 | -0.076 | 0.058 | 0.006 | 0.076 | 0.011 | -0.023 | 0.069 | -0.057 | -0.309 (active) | 0.02 | 0.104 | -0.087 | -0.029 | -0.044 | 0.137
6 | TROAP (UniProt Q12815) | -0.042 | -0.043 | 0.022 | 0.021 | 0.076 | -0.193 | 0.217 | -0.09 | -0.171 | -0.015 | 0.001 | -0.088 | 0.038 | -0.065 | -0.095 | 0.072 | -0.009 | -0.008 | -0.1 | 0.004
7 | TUBB3 (UniProt Q13509) | -0.001 | -0.081 | 0.006 | 0.023 | -0.034 | -0.004 | 0.072 | 0.007 | 0.007 | -0.016 | 0.015 | 0.032 | -0.027 | 0.018 | 0.026 | 0.02 | 0.001 | -0.005 | 0.021 | 0.001
8 | TRIM11 (UniProt Q96F44) | -0.015 | -0.021 | 0.037 | 0.016 | -0.007 | 0.029 | 0.053 | -0.026 | -0.055 | 0.004 | 0.013 | -0.006 | -0.029 | -0.006 | -0.016 | -0.03 | -0.006 | 0.015 | 0.029 | -0.003
9 | TRIM33 (UniProt H0Y612) | -0.081 | -0.034 | 0.119 | -0.007 | 0.075 | 0.014 | 0.122 | -0.006 | 0.09 | -0.102 | -0.078 | 0.044 | 0.004 | -0.093 | 0.012 | 0.019 | 0.07 | 0.001 | -0.077 | 0.039
10 | UFM1 (UniProt P61960) | 0.253 | 0.102 | 0.037 | 0.136 | 0.088 | 0.023 | -0.076 | 0.038 | -0.08 | -0.116 | 0.134 | 0.033 | 0.191 | 0.566 (active) | 0.077 | -0.36 | -0.002 | 0.022 | 0.102 | -0.319
11 | UFSP2 (UniProt Q9NUQ7) | 0.034 | 0.024 | -0.045 | 0.022 | -0.036 | 0.031 | 0.055 | 0.019 | 0.035 | -0.031 | -0.02 | -0.008 | -0.022 | -0.012 | 0.009 | -0.004 | 0.017 | 0.002 | -0.028 | 0.017
12 | TTLL12 (UniProt Q14166) | 0.039 | -0.212 | -0.003 | 0.018 | -0.03 | -0.009 | 0.032 | 0 | 0.003 | 0.039 | -0.002 | -0.02 | -0.039 | 0.014 | 0.015 | -0.091 | 0.023 | 0.016 | -0.004 | 0.014
13 | TIMELESS (UniProt Q9UNS1) | -0.017 | -0.149 | 0.031 | 0 | -0.039 | 0.039 | 0.105 | -0.011 | 0.049 | 0.017 | 0.017 | -0.017 | -0.077 | -0.042 | -0.029 | -0.12 | -0.026 | -0.02 | -0.082 | 0.032
14 | TTI2 (UniProt Q6NXR4) | -0.006 | -0.081 | 0.03 | 0.069 | 0.006 | 0.072 | 0.015 | 0.004 | 0.024 | -0.034 | -0.033 | -0.033 | -0.016 | -0.032 | -0.018 | -0.023 | 0.004 | -0.023 | -0.017 | 0.082
15 | TRAPPC6A isoform 2 (UniProt O75865) | 0.059 | -0.006 | 0.011 | -0.026 | -0.017 | -0.142 | -0.027 | -0.052 | 0 | -0.043 | 0.02 | 0.015 | 0.001 | -0.146 | -0.006 | 0.14 | -0.039 | -0.01 | 0.017 | 0.05
16 | TMEM164 (UniProt Q5U3C3) | -0.393 | 0.05 | -0.039 | 0.007 | 0.333 | -0.107 | 0.185 | -0.075 | 0.021 | -0.063 | -0.166 | 0.186 | -0.03 | -0.789 (active) | 0.131 | 0.27 | -0.091 | -0.173 | -0.05 | 0.512
